hcDAF-12 act – H. contortus DAF-12 activation, primary screen; activation, % at 6.8 µM; HEK293 hcDAF-12 lit1-tk-luc reporter, luminescence; 0% DMSO, 100% Δ7-dafachronic acid; 1.4% of 370,000 active; AID 652067;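 active = activation above the mean of all tested compounds plus 3 SD, cut at about 5.5% in these data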
DAX1 inh-1 – blocks DAX1 repression of SF-1 activated StAR promoter. HEK293T StAR-luciferase reporter, SF-1/DAX-1 repression relief. inhibition, % at 6.8 µM. 1.1% of 370,000 active. AID 652010;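 active = inhibition above the mean over all tested compounds plus 3 SD, cut at about 3.6% in these data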;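 note: higher inhibition means more luminescence from relief of DAX-1 repression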
Rev-erbA mod – modulates human Rev-erb alpha binding to DNA. P20393. Rev-erbα–FITC-DNA binding, fluorescence polarization, 90 min. 0.79% of 370,000 active. activity, % at 10 µM. AID 1259318;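 active = activity above about 14%, limit read from the data; passing the limit was not always enough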
DAX1 inh-2 – NR0B1 (DAX1) inhibition | inhibition, % at 6.75 µM | P51843 | HEK293 Gal4-DAX1 luciferase reporter, luminescence | 0.99% of 340,000 active;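 active = inhibition above the mean over all tested compounds plus 3 SD, cut at about 4.2% in these data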;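 note: inhibition shows as a rise in luminescence from relieved DAX1 repression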
Target sequence (P51843 207-470 limits assumed): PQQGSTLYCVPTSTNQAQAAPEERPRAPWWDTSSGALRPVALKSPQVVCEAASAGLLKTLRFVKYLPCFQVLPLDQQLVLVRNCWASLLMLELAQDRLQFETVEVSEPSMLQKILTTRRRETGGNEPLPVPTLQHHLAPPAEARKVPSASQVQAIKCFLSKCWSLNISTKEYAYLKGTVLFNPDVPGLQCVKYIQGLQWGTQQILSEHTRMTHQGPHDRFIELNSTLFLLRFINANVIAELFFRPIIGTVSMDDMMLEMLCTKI
hgDAF12 agonist – hgDAF-12 agonism, primary luciferase screen; activation, % at 6.8 µM; 1.8% of 370,000 active; HEK293 GAL4-hgDAF12 UAS-luciferase reporter, agonist luminescence; normalized to butyrate control;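 active = activation above a cutoff set at the mean of all screened compounds plus 3 SD, cut at about 10% in these data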
ssDAF12 agonist – activators of S. stercoralis DAF-12 nuclear receptor. HEK293 ssDAF-12/GRIP1 lit1-tk-luc reporter, luminescence; % of 3 µM dafachronic acid response. activation, % at 6.8 µM. 1% of 370,000 active. AID 652126;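 active = activation above the mean over all tested compounds plus 3 SD, cut at about 0.9% in these data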
Of the large screens only hits and unclear results are named; the others gave an inactive call. An excerpt weighted towards active compounds, which were near 4.8% of everything screened.

CCCC[C@@H]1C(=O)N2N=Cc3cscc3[C@H]2N2N=Cc3cscc3[C@@H]12	none (no result: DAX1 inh-2)
CCOc1cc(CNc2ccc3c(c2)CCC3)ccc1O	ssDAF12 agonist 1.2
CNC(=O)NC(=O)COC(=O)CCCOc1ccc(OC)cc1	DAX1 inh-2 5.6
COc1cccc(/C=C/C(=O)OCC(=O)Nc2ccc3c(c2)OCO3)c1	DAX1 inh-2 6.4
COc1ccc(NC(=O)O/N=C/c2c(C)nn(C(C)(C)C)c2C)cc1	DAX1 inh-2 6.3
O=C(NCCc1c[nH]c2ccccc12)c1cc(S(=O)(=O)N2CCCCC2)ccc1N1CCOCC1	ssDAF12 agonist 1.9
CCOC(=O)c1cc2c(ccc3ccccc32)oc1=O	none
Cc1ccc(Cc2c(-c3ccc(F)cc3)nc3ccc(Cl)cn23)cc1	none
Cc1ccc(OCC(=O)NC2=NCCS2)cc1	DAX1 inh-2 4.7
Cc1ccc2nc(-c3ccccn3)c(Nc3ccccc3C)n2c1	none
Cc1c(-c2cc(Br)ccc2O)nc2cc3c(cc2c1C)OCO3	DAX1 inh-2 4.3
Nc1nc(-c2c[nH]c3ccccc23)cs1	ssDAF12 agonist 1.8
C/C=C(/CCC1NCCc2c1[nH]c1ccccc21)[Si](C)(C)C (stereo not given)	ssDAF12 agonist 1.3
N#CCn1c2ccccc2c2nc3ccccc3nc21	none
O=C1C(=Cc2ccccn2)CCc2ccccc21	none
CCc1nc2ccccc2c2nc3ccccc3n12	none
CC[C@H](C)C(=O)O[C@H]1CCC=C2C=C[C@H](C)[C@H](CC[C@@H]3C[C@@H](O)CC(=O)O3)[C@H]21	DAX1 inh-1 3.9
COc1ccccc1-c1nnc(-c2ccc(N3CCOCC3)cc2)o1	none
O=C1C(Cl)=C(N2CCCCCC2)C(=O)N1c1ccc(Br)cc1	ssDAF12 agonist 2.2
Cc1ccc(Nc2nc(N)nc(CSc3nccn3C)n2)cc1	hgDAF12 agonist 11.1, ssDAF12 agonist 0.9
COC(=O)c1ccc2nc(-c3cccc(Cl)c3)c(Cc3ccccc3C(F)(F)F)n2c1	none (no result: DAX1 inh-2)
CCOc1cccc(-c2nnc3n2N=C(c2ccc(OC)cc2)CS3)c1	none (no result: DAX1 inh-2)
COC(=O)[C@]12C[C@H](CC(=O)NCc3cccs3)C(=O)N(Cc3ccco3)C1=C[C@H](COCc1ccccc1)O[C@@H]2C	none (no result: DAX1 inh-2)
C=CCN1C(=O)[C@@H](CC(=O)NCc2ccc(C)o2)[C@]2(C(=O)OCC)CCCCC/C=C/12	none (no result: DAX1 inh-2)
CC1(NC(=S)NCCCCCCNC(=S)NC2(C)CCS(=O)(=O)C2)CCS(=O)(=O)C1 (stereo not given)	DAX1 inh-2 5.0
O=C(OCC#CCSc1nnc(-c2cccc3ccccc23)o1)C1CCC1	none (no result: DAX1 inh-1, DAX1 inh-2)
CCC1CCC/C1=N\NC(=O)c1ccccc1C (stereo not given)	DAX1 inh-2 5.3
COc1ccc2c(C)cc(SCC(=O)c3ccc4c(c3)OCO4)nc2c1	ssDAF12 agonist 3.4
COc1ccc(/C(C)=N/NC(=O)CN(c2ccc(OC)cc2)S(=O)(=O)c2ccccc2)cc1	DAX1 inh-2 4.4
O=c1[nH]c2ccc(NS(=O)(=O)c3ccc(Cl)cc3)cc2[nH]1	DAX1 inh-2 5.0
CCCOc1nccc2c1n(C)c(=O)n2C	none (no result: DAX1 inh-2)
COC(=O)c1ccccc1NC(=O)NCc1ccncc1	ssDAF12 agonist 6.6
COc1cccc(Cn2nnc(C(=O)NCCc3ccc(Cl)cc3)c2N)c1	DAX1 inh-2 5.5
COc1ccc(F)cc1-c1cc(C(C)=O)c2n(c1=O)CCC2	none (no result: DAX1 inh-2)
Cc1ccc(NS(=O)(=O)c2ccc(Cl)c(C(=O)Nc3cccc(C(=O)O)c3)c2)cc1	DAX1 inh-2 5.4
O=C(NC1CCCC1)[C@@H]1CCCN1C(=O)[C@@H](NC(=O)N1CCOCC1)C1CCCCC1	none (no result: DAX1 inh-2)
Cc1nnc(N2CCOCC2)c2nn(-c3ccccc3)c(C)c12	none
Cn1nc(C(=O)OCC(=O)Nc2cc(Cl)ccc2C#N)c2ccccc2c1=O	none
CN1CCCN(C(=O)c2cc3c(s2)CCCC3)CC1	none
COCCNCC(=O)Nc1ccc(C)c(S(=O)(=O)N2CCCCC2)c1	DAX1 inh-2 4.3
